In PubChem BioAssay (NCI):
Where “and” joins values, the source holds several entries; their conditions need not be identical. Equal values may be shown once. Compounds without any hit were thinned out: in the full panel of roughly 79,000, 15% have a hit. Rule as the data show it: active = growth inhibition above about 70%; inactive = the rest.

Columns and labels:
[1] = NCI Yeast Anticancer Drug Screen. Data for the rad50 strain (AID 155);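 also: 0% = growth of vehicle-only cultures of the same strain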; conditions: S. cerevisiae rad50 strain growth inhibition, hits give high values; at 50.0 µM unless noted
How it was run: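 Yeast carrying a defined DNA repair defect were exposed to test compounds, and growth was compared with vehicle-treated controls to give percent inhibition.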

[2] = NCI Yeast Anticancer Drug Screen. Data for the mec2-1 strain (AID 157); conditions: S. cerevisiae mec2-1 strain, hits give high values; at 50.0 µM unless noted
How it was run: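 Vehicle-treated cultures served as reference for growth inhibition of compound-exposed mec2-1 yeast.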

[3] = NCI Yeast Anticancer Drug Screen. Data for the sgs1 mgt1 strain (AID 161);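 also: 0% = growth of cultures given vehicle only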; conditions: S. cerevisiae sgs1 mgt1 strain, hits give high values; at 50.0 µM unless noted
How it was run: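 Read-out: growth inhibition vs vehicle controls. Cells: mutant yeast strain deficient in DNA damage repair.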

[4] = NCI Yeast Anticancer Drug Screen. Data for the cln2 rad14 strain (AID 165);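 also: 0% = growth equal to vehicle treated cultures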; conditions: S. cerevisiae cln2 rad14 strain, hits give high values; at 50.0 µM unless noted
How it was run: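 Each compound was tested on cln2 rad14 yeast. Inhibition of growth was calculated against vehicle-exposed controls.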

[5] = NCI Yeast Anticancer Drug Screen. Data for the bub3 strain (AID 167); conditions: S. cerevisiae bub3 mutant strain, hits give high values; at 50.0 µM unless noted
How it was run: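 Compounds were applied to a genetically altered yeast strain carrying a cell-cycle control defect. Growth inhibition was scored against vehicle-treated controls.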

[6] = NCI Yeast Anticancer Drug Screen. Data for the mlh1 rad18 strain (AID 175); conditions: S. cerevisiae mlh1 rad18 strain growth inhibition, hits give high values; at 50.0 µM unless noted
How it was run: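 Vehicle-treated cultures served as the reference for growth inhibition in a yeast strain carrying DNA damage repair alterations exposed to each compound.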

Measured: growth inhibition

CCOC(=O)C(CCCCNC(=O)CC)NC(=O)CC (stereo not given)
inactive: [1] 3.5% | [2] 1.3% | [3] 3.3% | [4] 3.55% | [5] 11.2% | [6] 2.65%

CC1([N+](=O)[O-])COC(Cc2ccccc2)OC1 (stereo not given)
inactive: [1] -7.7% | [2] -4% | [3] -16.9% | [4] -17.3% | [5] -18% | [6] -5%

CCCCCCCCCCCCCCCc1ccc(N)c(OC2OC(CO)C(O)C(O)C2O)c1 (stereo not given)
inactive: [1] -2.15% and -16.8% | [2] 6.7% and -18.2% | [3] 8.8% and 8.55% | [4] -8.15% and -28.3% | [5] -5.6% and 0.95% | [6] 18.1% and -0.4%

O=P(O)(O)OCC1OC(n2cnc3c(=S)nc[nH]c32)C(O)C1O (stereo not given)
inactive: [1] -17.4% | [2] 3.95% | [3] -14.1% | [4] 3.9% | [5] -7.7% | [6] -3.55%

Cc1cccc(C(C)C)c1N1C(=O)C(=O)C(c2nc3ccccc3o2)C(=O)C1=O
inactive: [1] -5.85% | [2] 2.15% | [3] 16.1% | [4] 39.1% | [5] 16.5% | [6] 31.2%

C/C(=N\Nc1nc2ccccc2s1)c1ccc2c(c1)Sc1ccccc1O2
inactive: [1] 42.9% | [2] 7.7% | [3] 11.9% | [4] 21.8% | [5] -1.8% | [6] 15.9%

OC12c3ccccc3C1CCCCCCCCCC21OCCCO1 (stereo not given)
inactive: [1] -2.65% | [2] -19.8% | [3] -42.6% | [4] 6.4% | [5] -30.4% | [6] -23.6%

O=C(Cc1nc2ccccc2s1)C(=O)Nc1cccc(C(F)(F)F)c1
inactive: [1] -4.95% | [2] 8.75% | [3] -10.7% | [4] 7.95% | [5] 6.1% | [6] -6%

Cc1ccc(NC(=O)CCCl)cc1
inactive: [1] 3.4% | [2] -1.55% | [3] 2.05% | [4] -19.1% | [5] -0.5% | [6] -14.3%

NC(N)=N/N=C(/CC1OC(=O)c2ccccc21)c1ccc2ccccc2c1 (stereo not given)
inactive: [1] -3.2% | [2] -12.4% | [3] -2.65% | [4] 6.5% | [5] -16.1% | [6] -11.9%

COc1ccc(C2OC3=C(Nc4ccccc4N3)C2=O)cc1 (stereo not given)
inactive: [1] 19.5% | [2] 5.8% | [3] 27.4% | [4] 14.1% | [5] -14.3% | [6] 46.2%

COc1cccc(C2c3cc4c(cc3OC(C)(O)C2C)OCO4)c1O (stereo not given)
inactive: [1] -4.7% | [2] -3.75% | [3] -0.25% | [4] -24.8% | [5] 1.65% | [6] -9.9%

C#CC1(O)C2CCc3cc(OC)ccc3C2CCC1(C)C(=O)OC (stereo not given)
inactive: [1] 10.8% | [2] -0.2% | [3] 4.05% | [4] 6.85% | [5] -11.9% | [6] -11.6%

c1ccc(N2CN(c3ccccc3)C2)cc1
inactive: [1] -19.4% | [2] -8.25% | [3] 4% | [4] -11.6% | [5] 5.6% | [6] 15.8%

COC1OC(CO)C(O)C(O)C1OS(=O)(=O)c1ccc(C)cc1 (stereo not given)
inactive: [1] 5.7% | [2] -3% | [3] -10.1% | [4] 1.75% | [5] -1.85% | [6] -13.2%

NC(=O)C(=Cn1c(=S)[nH]c2ccc([N+](=O)[O-])cc21)C(N)=O
inactive: [1] -10% | [2] -40.9% | [3] -9.9% | [4] 11.7% | [5] -22.6% | [6] 31.9%

CC1=NN(C(=O)Cc2ccccc2)C(=O)/C1=C\C=C\c1ccccc1
inactive: [1] 11.3% | [2] -28.2% | [3] -20.6% | [4] -9.2% | [5] -15.2% | [6] -7.85%

O=C(CSC(=S)N1CCOCC1)Nc1nc2c(s1)CCCC2
inactive: [1] -15.1% | [2] -32% | [3] -28.2% | [4] 2.6% | [5] -1.65% | [6] -16.3%

C=CCN1C(=O)CS/C1=N/NC(=O)C(O)(c1ccccc1)c1ccccc1
inactive: [1] -19.6% | [2] -47.7% | [3] 6.1% | [4] -25.4% | [5] -24.3% | [6] -4.05%

CN1c2ccccc2N(C(=O)c2ccc(Cl)cc2)C(CC(=O)O)c2cccn21 (stereo not given)
inactive: [1] 43.1% | [2] 31.1% | [3] 23.3% | [4] 44.8% | [5] 38.5% | [6] 29.2%

Cc1ccc(S(=O)(=O)N(CC(=O)c2ccccc2)c2ccc(Br)cc2)cc1
inactive: [1] 22.9% | [2] 6.6% | [3] 26.1% | [4] 4.9% | [5] 2.05% | [6] 16.1%

N#CC(C(=O)CCC(=O)NCCc1ccccc1)c1nc2ccccc2s1 (stereo not given)
inactive: [1] -11.9% | [2] -6.05% | [3] -10.8% | [4] -10.1% | [5] 4.8% | [6] 4.55%

CC12CC(=O)OC1(C)C1CCC2C1 (stereo not given)
inactive: [1] 9.25% | [2] 10.3% | [3] -5.25% | [4] -10.7% | [5] -10.2% | [6] 9.05%

COc1ccc2c(c1)OC[C@@H]1c3cc(NS(=O)(=O)c4ccccc4)cc(OCc4ccccc4)c3O[C@H]21
inactive: [1] -16.4% | [2] -8.75% | [3] -13.5% | [4] -17.3% | [6] -6.55%

CCC1CC2CC(c3cc4c(cc3OC)N(C)C3C(O)(C(=O)OC)C(OC(C)=O)C5(CC)C=CCN6CCC43C65)c3[nH]c4ccccc4c3CCN(C1)C2 (stereo not given)
inactive: [1] 17.9% | [2] 14.3% | [3] 28.9% | [4] 2% | [6] 43.4%

Cc1cc2c(cc1Cl)SC(NNC1=NCCN1)=NS2(=O)=O
inactive: [1] -23.1% | [2] -8.65% | [3] -20% | [4] -2.25% | [6] 9.95%

COc1ccc(-c2cc(=O)c3c(O)c(OC)c(O)cc3o2)cc1O
inactive: [1] 24.8% | [2] 14.9% | [3] 37.5% | [4] 22.9% | [5] 37.5% | [6] 17.1%

O=C(Nc1ccccc1)C12CCC(CC1Br)C2 (stereo not given)
inactive: [1] 4.95% | [2] -9.25% | [3] -9.7% | [4] 7.6% | [6] 14.2%

CCn1nc(C)c2c1C(=O)NC(C)C(=O)N2 (stereo not given)
inactive: [1] -22.6% | [2] -33% | [3] -13.5% | [4] 16.4% | [6] -22.4%

NC(=O)C1(N2CCCC2)CCN(Cc2ccccc2)CC1
inactive: [1] -9.2% | [2] -18.9% | [3] -17.6% | [4] -1.6% | [6] -15.8%

COC(=O)C(Cc1ccccc1)C(=O)C(CC(=O)OC(C)(C)C)NC(=O)OC(C)(C)C (stereo not given)
inactive: [1] 14.7% | [2] 1.15% | [3] 17% | [4] 10.8% | [6] -27.5%

ClCCOC1CCCCO1 (stereo not given)
inactive: [1] -19% | [2] -15.2% | [3] -13.6% | [4] 6.2% | [6] -5.15%

O=C1CSC(c2ccc(O)cc2)N1c1nncs1 (stereo not given)
inactive: [1] 0.4% | [2] -0.75% | [3] 16.8% | [4] -0.55% | [6] 11.9%

O=P1(O)c2ccccc2Nc2cc(C(F)(F)F)ccc21
inactive: [1] 24.1% | [2] -8.25% | [3] -9.8% | [4] 8.7% | [6] -49.4%

O=C(O)C1(C(=O)O)CCCCC1.[NH2-].[NH2-].[Pt+2]
inactive: [1] 2.65% | [2] 17.5% | [3] 1.6% | [4] 22.2% | [6] 15.8%

Cc1c2noc1CCCCCCCCCCC2
inactive: [1] 18.9% | [2] 20% | [3] 3.6% | [4] -4.15% | [6] 17.9%

Cc1ccc(S(=O)(=O)c2ccccc2)cc1
inactive: [1] -18.4% and 23.4% | [2] -15.6% and -0.95% | [3] -22.5% and 23% | [4] 2.4% and 1.35% | [6] -43.6% and 16.6%

C=CCc1cc2c(C)cc(=O)oc2c(C)c1OC(C)=O
inactive: [1] -4.1% | [2] -23.8% | [3] -1.1% | [4] 13.1% | [5] -25.9% | [6] -2.45%

CC(C)(C)C1C=C(Sc2ccccc2)C(=O)O1 (stereo not given)
inactive: [1] 28.8% | [2] 7.3% | [3] 6.25% | [4] 1.8% | [6] 30.1%
